Holding throughout (assay): NCI-60 one-dose screen, 48 h (100 = growth as untreated, 0 = no growth, -100 = all killed)
Holding throughout (conditions): 10 µM unless noted

Test [1] has as its system RPMI-8226 leukemia.
Test [2] deals with OVCAR-8 ovarian.
Test [3] relates to OVCAR-5 ovarian.
Test [4] relates to OVCAR-4 ovarian.
The test system of test [5] is SK-OV-3 ovarian.
Test [6] relates to IGROV1 ovarian.
In test [7] the test system is OVCAR-3 ovarian.
Test [8] has as its system HS 578T breast.
Test [9] deals with NCI/ADR-RES ovarian.
Test [10] relates to T-47D breast.
In test [11] the test system is BT-549 breast.
The test system of test [12] is MDA-MB-435 melanoma.
The subject of test [13] is SW-620 colon.
For test [14], the system named is MCF7 breast.
Test [15] concerns HCT-116 colon.
In test [16] the test system is HCC-2998 colon.
Test [17] deals with KM12 colon.

Molecules are shown by their SMILES. This is part of a sample that, as a whole, favours compounds with a hit. Of some 83,000 tested, about 20% had one in any assay.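 Treatment: one concentration, 48 hours, 96-well format. Scoring: percent growth, with anything below 10 considered active.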 Unmarked numbers belong to inactive results. Calls of active or inactive are those of the source.

For `Cc1ccc(C2CC(c3ccc(Nc4nc(NCCO)nc(NCCO)n4)cc3)=NN2c2ccc(Cl)cc2)cc1` (stereo unspecified), the growth is 47.5% in test [1]; 66% in test [2]; 99% in test [3]; 63.9% in test [4]; 98.6% in test [5]; 82.6% in test [6]. The growth in [7] was 45.7%; in test [8], 72.8%; in [9] it was 80.4%; in test [10], 53.1%; in test [11], 79%; in [12] it was 61.5%. Further, the growth is 80.4% in [13]; 27.6% in test [14]; 41.2% in test [15]; 64.1% in [16]; 52.4% in test [17].
Take `N#Cc1nc(-c2ccccc2)oc1S(=O)(=O)NCC(c1ccc(Cl)cc1)N1CCCCC1` (stereo unspecified): the growth was 3.47% (active) in test [1]; 71.3% in test [2]; 102% in [3]; 99.3% in test [4]; 113% in [5]; 44.2% in test [6]. Further, the growth was 61.9% in test [7]; 102% in test [8]; 91.1% in test [9]; 65.1% in test [10]; 77.6% in [11]; 64.3% in test [12]. Moreover, the growth in test [13] was 26.5%; in test [14] it was 35%; in test [15], 27.3%; in test [16], 107%; in [17], 80.6%.
In the case of `OCCNc1nc(NCCO)nc(Nc2ccc(C3=NN(c4ccc(Cl)cc4)C(c4ccc(Cl)cc4)C3)cc2)n1` (stereo unspecified), the growth in test [1] is 27.7%; in test [2], 65.3%; in test [3] it was 110%; in [4] it was 65.6%; in [5], 84.1%; in [6], 78.9%. Moreover, the growth in test [7] is 40.7%; in test [8], 62%; in test [9], 73.8%; in [10], 55.8%; in test [11], 77.1%; in test [12], 58.1%. Moreover, the growth in test [13] is 71.1%; in [14], 20.4%; in [15], 48.6%; in [16], 56.8%; in [17], 49.8%.
On to `CS(=O)(=O)O[C@@H]1C(=O)N(c2cc3c4ccccc4ccc3c3ccccc23)[C@H]1c1ccc(F)cn1`, for which the growth was 19.8% in [1]; 27.4% in test [2]; 58.3% in [3]; 66.5% in [4]; 41.7% in test [5]; 51.7% in test [6]. The growth in test [7] is -12.7% (active); in [8], 7.01% (active); in test [9], 20.2%; in test [10] it was 32.5%; in test [11], 44.6%; in test [12], -26% (active). Moreover, the growth in test [13] is 22.5%; in [14], 21.6%; in [15], 14.3%; in test [16], 60.1%; in [17], 23%.
With `N#Cc1c(-c2ccc(F)cc2)nc(N/N=C/c2c[nH]c3ccccc23)nc1N1CCOCC1`, the growth in test [1] was 33.5%; in [2] it was 58%; in test [3] it was 94.8%; in test [4], 80.4%; in test [5] it was 92.6%; in [6] it was 65.1%. Also, the growth in test [7] was 65.9%; in test [8] it was 34.4%; in [9], 61%; in test [10], 76.4%; in test [11] it was 75.5%; in test [12], 77.2%. Besides, the growth in test [13] is 7.62% (active); in [14], 51.5%; in test [15], 44.3%; in [16], 59%; in [17] it was 40%.
For the compound `OCCNc1nc(NCCO)nc(Nc2ccc(C3=NN(c4cc(Cl)cc(Cl)c4)C(c4ccc(Cl)cc4)C3)cc2)n1` (stereo unspecified), the growth in [1] was -8.1% (active); in test [2] it was 20.8%; in test [3] it was 86%; in test [4] it was -17.6% (active); in test [5], 83.1%; in [6] it was -11.6% (active). Moreover, the growth in test [7] was -60.4% (active); in [8], 11.6%; in test [9] it was 20.6%; in test [10] it was 87.1%; in [11] it was 52.1%; in test [12], -15.8% (active). In addition, the growth in test [13] was 23.4%; in test [14], 3.94% (active); in test [15], 4.84% (active); in test [16], 27.1%; in test [17], 19.3%.
Consider `O=C(Nc1nc(-c2ccccc2Cl)cs1)c1cc(-c2ccc(Br)cc2)nc2ccccc12`, for which the growth was 29% in [1]; 43.1% in test [2]; 70.6% in test [3]; 46.6% in [4]; 31.8% in [5]; 61.4% in test [6]. Also, the growth in test [7] was 47%; in test [8], 79.6%; in test [9], 57.2%; in test [10] it was 9.58% (active); in test [11], 70.9%; in [12], 64.5%. Moreover, the growth in test [13] is 57%; in test [14], 29.4%; in test [15] it was 43.6%; in test [16], 63.9%; in test [17], 59%.
On to `COC(=O)c1cc2c3c(cc(O)c2[nH]1)N(C(=O)C1Cc2cc(OC)c(OC)c(OC)c2N1)CC3CCl` (stereo unspecified), for which the growth in [1] was -13.2% (active); in test [2], -50.5% (active); in test [3] it was -61.1% (active); in test [4], -98.7% (active); in [5] it was -44.9% (active); in test [6] it was -10.6% (active). The growth in test [7] is -83% (active); in test [8], 1.21% (active); in [9], -34.6% (active); in [10] it was -48.9% (active); in test [11] it was -84.6% (active); in [12], -14% (active). Further, the growth in test [13] was -10.8% (active); in test [14], -5.51% (active); in test [15], -63.3% (active); in test [16], -73.2% (active); in test [17], -29.4% (active).
